Laboratory results published in PubChem BioAssay (NCATS).
Several values for one entry are separate records, joined by “and”; a condition that tells them apart may be missing. Identical values can stand only once. Inconclusive results are not listed. Activity calls are given as the source filed them. Calls come from the whole dose curve; as a rule, active = well fitted inhibition curve with a large enough effect; inconclusive = small, poorly fitted or top-dose-only effect; inactive = flat fitted curve, though single readings scatter.

Key:
CRL-7250 = normal cell line; assay: Cytotoxic Profiling of Annotated Libraries Using Quantitative High-Throughput Screening (AID 1296008); conditions: Five cell lines viability, CellTiter-Glo ATP luminescence, 48-72 h; max response: active compounds read low; note: potency is the fitted concentration of half-maximal effect; for max response: % is set by controls: 0 for no effect and ±100 for the full control effect
Method in brief: (§1)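 Compounds were pin-transferred onto cells and incubated 48 or 72 hr at 37 degree Celsius, 95% humidity. CellTiter-Glo was added, plates sat 10 min at room temperature, then ATP-coupled luminescence was imaged as the viability read-out.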

HEK293 = assay: as above; conditions: Five cell lines viability, CellTiter-Glo ATP luminescence, 48-72 h; max response: active compounds read low
Method in brief: as §1

HaCat [1] = assay: as above; conditions: Five cell lines viability, CellTiter-Glo ATP luminescence, 48-72 h; max response: active compounds read low
Method in brief: as §1

KB-3-1 = assay: as above; conditions: Five cell lines viability, CellTiter-Glo ATP luminescence, 48-72 h; max response: active compounds read low
Method in brief: as §1

HACAT [2] = assay: qHTS assay to identify novel small-molecules to repurpose for Merkel cell carcinoma treatment (AID 1296009); conditions: MCC and control cell lines, CellTiter-Glo viability, 72 h; series mostly up to 44.8 µM
Method in brief: (§2)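 Luminescence from CellTiter-Glo, read 10 min after addition at room temperature, reported viability following a 72 hr, 37 degree celsius treatment with NPC or MIPE compounds in titration; values normalized to plate controls.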

NIH3T3 = assay: Cytotoxic Profiling of Annotated Libraries Using Quantitative High-Throughput Screening (AID 1296008); conditions: Five cell lines viability, CellTiter-Glo ATP luminescence, 48-72 h; max response: active compounds read low; note: potency is the fitted concentration of half-maximal effect; for max response: % is set by controls: 0 for no effect and ±100 for the full control effect
Method in brief: as §1

HEK293T = assay: qHTS assay to identify novel small-molecules to repurpose for Merkel cell carcinoma treatment (AID 1296009); conditions: MCC and control cell lines, CellTiter-Glo viability, 72 h; at 44.8 µM (top of the series) unless noted
Method in brief: as §2
Note: nearly all actives have a fitted effect of over 60% in size.

CC(C)CCC[C@@H](C)[C@H]1CC[C@H]2[C@@H]3CC(=O)[C@H]4C[C@@H](O)CC[C@]4(C)[C@H]3CC[C@]12C
inactive: max response (CRL-7250) -2.74% | max response (HEK293) -0.18% | outcome (HaCat [1]) | max response (KB-3-1) -11.4% | Potency (HACAT [2])

COc1cc(C(=O)OC[C@H]2O[C@@H](Oc3ccccc3/C=C/C(=O)O)[C@H](O)[C@@H](O)[C@@H]2O)cc(OC)c1OC
inactive: max response (CRL-7250) -2.66% | max response (HEK293) -0.285% | outcome (HaCat [1]) | max response (KB-3-1) 5.09% | max response (NIH3T3) 0.074% | Potency (HACAT [2])

COc1cc(OC)c(/C=C/S(=O)(=O)Cc2ccc(OC)c(NCC(=O)O)c2)c(OC)c1
active: Potency (CRL-7250) 0.231 µM | Potency (HEK293) 0.058 µM | Potency (KB-3-1) 0.206 µM | Potency (NIH3T3) 0.146 µM
inactive: outcome (HaCat [1]) | Potency (HACAT [2])

CN1CCN(C(=O)c2ccc3cc(CCNc4ncnc5ccc(C#N)cc45)ccc3c2)CC1
inactive: outcome (HaCat [1]) | max response (KB-3-1) -26.4% | max response (NIH3T3) -2.38% | Potency (HACAT [2])
active: Potency (CRL-7250) 4.61 µM | Potency (HEK293) 2.91 µM

CC(=O)O[C@@H]1[C@@H](O)[C@H](O[C@H]2CC[C@]34C[C@]35CC[C@]3(C)[C@@H]([C@@]6(C)CC[C@@H](C(C)(C)O)O6)[C@@H](O)C[C@@]3(C)[C@@H]5C[C@H](O[C@@H]3O[C@H](CO)[C@@H](O)[C@H](O)[C@H]3O)[C@H]4C2(C)C)OC[C@H]1O
inactive: max response (CRL-7250) 1.83% | max response (HEK293) -2.54% | outcome (HaCat [1]) | outcome (KB-3-1) | Potency (HACAT [2])

Cc1ccc(-c2c(C(=O)CF)n(CCCO)c3ncnc(N)c23)cc1
inactive: max response (CRL-7250) -0.58% | outcome (HEK293) | max response (HaCat [1]) 4.6% | max response (KB-3-1) 4.56% | outcome (HEK293T)

CC1CCCCN1S(=O)(=O)c1ccc(N2CCCC2=O)cc1 (centres undefined)
inactive: max response (CRL-7250) -8.63% | outcome (HEK293) | max response (HaCat [1]) -10.9% | max response (KB-3-1) -2.83% | outcome (HEK293T)

C[C@@H]1CCC2C(C)(C)[C@H](O)CC[C@]2(C)[C@@]12Cc1c(O)cc3c(c1O2)CN([C@@H](CCC(=O)O)C(=O)O)C3=O (some centres undefined)
inactive: outcome (CRL-7250) | outcome (HEK293) | outcome (HaCat [1]) | max response (KB-3-1) 6.48% | Potency (HACAT [2]) | outcome (HEK293T) inactive [at 17.4 µM]

Cn1cc(-c2ccc3nnc(Sc4ccc5nn(C)cc5c4)n3n2)cn1
inactive: max response (CRL-7250) -2.56% | outcome (HEK293) | max response (HaCat [1]) -20.1% | outcome (KB-3-1) | outcome (HEK293T)

CN1CCN(c2ccc(C(=O)Nc3n[nH]c4ccc(Cc5cc(F)cc(F)c5)cc34)c(NC3CCOCC3)c2)CC1
active: Potency (CRL-7250) 20.9 µM | Potency (HEK293) 7.41 µM | Potency (HaCat [1]) 18.4 µM and 14.8 µM | Potency (NIH3T3) 10.5 µM

CC1(C)CCC[C@]2(C)[C@H]3CC(=O)O[C@]3(C)CC[C@@H]12
inactive: max response (CRL-7250) -21.8% | max response (HEK293) -37.4% | max response (KB-3-1) -11%

COc1cc2ncnc(N3CCC(Oc4cnc5ccccc5n4)C3)c2cc1OC (centres undefined)
active: Potency (CRL-7250) 6.51 µM | Potency (HEK293) 0.366 µM | Potency (KB-3-1) 1.03 µM

CCCN1CCC(c2cccc(S(C)(=O)=O)c2)CC1
inactive: max response (CRL-7250) -0.494% | max response (HEK293) -1.41% | max response (KB-3-1) -3.93%

CCNCc1nc2c(N)nc3ccccc3c2n1CC(C)(C)O
inactive: outcome (CRL-7250) | max response (HEK293) -9.18% | outcome (HaCat [1]) | outcome (NIH3T3) | Potency (HACAT [2])

Cc1c(NC(=O)c2cc(C(N)=O)nc3cc(F)ccc23)c(C(F)(F)F)nn1Cc1ccc(C#N)cc1
inactive: max response (CRL-7250) -21.4% | max response (KB-3-1) 4.52%
active: Potency (HEK293) 0.0862 µM

COc1ccc(-n2[nH]c(=O)c3[nH]c4cc(Cl)ccc4c(=O)c3c2=O)c(C)c1
inactive: max response (CRL-7250) 1.23% | outcome (HEK293) | outcome (HaCat [1]) | max response (NIH3T3) 4.85% | Potency (HACAT [2]) | outcome (HEK293T)

COc1cc2nc(N3CCC(N4CCCCC4)CC3)nc(NC3CCCCCC3)c2cc1OC
active: Potency (CRL-7250) 16.4 µM | Potency (HEK293) 5.17 µM | Potency (KB-3-1) 5.8 µM

CN(C)c1ccc2c(c1)OC(N)=C(C#N)C2c1cccc(C(F)(F)F)c1 (centres undefined)
active: Potency (CRL-7250) 1.64 µM | Potency (HEK293) 0.184 µM | Potency (KB-3-1) 0.291 µM

C=CC(=O)Nc1cccc(CN2C(=O)N(c3c(Cl)c(OC)cc(OC)c3Cl)Cc3cnc(NCCCCN(CC)CC)nc32)c1
active: Potency (CRL-7250) 10.3 µM | Potency (HEK293) 16.4 µM | Potency (KB-3-1) 18.4 µM

CC1(C)CC[C@]23CO[C@@]4(CCC5[C@@]6(C)CC[C@H](O[C@@H]7OC[C@H](O[C@@H]8O[C@H](CO)[C@@H](O)[C@H](O)[C@H]8O)[C@H](O)[C@H]7O[C@@H]7O[C@H](CO)[C@@H](O[C@@H]8O[C@H](CO)[C@@H](O)[C@H](O)[C@H]8O)[C@H](O)[C@H]7O)[C@@](C)(CO)C6CC[C@@]5(C)[C@]4(C)C[C@H]2OC2OCC(O)C(O)C2O)C3C1 (some centres undefined)
inactive: max response (KB-3-1) -11.5%
active: Potency (CRL-7250) 1.55 µM | Potency (HEK293) 2.45 µM

Cc1ccccc1NC(=O)Nc1ccc(CC(=O)N(C)[C@@H](CC(C)C)C(=O)NCC[C@H](NC(=O)[C@@H]2CCCN2S(=O)(=O)c2cc(Cl)cc(Cl)c2)C(=O)O)cc1
inactive: max response (CRL-7250) -22.4% | outcome (HEK293) | outcome (HaCat [1]) | max response (NIH3T3) -5.85% | Potency (HACAT [2]) | outcome (HEK293T) inactive [at 17.4 µM]
